Records with an inconclusive call do not appear. Calls of active or inactive are those of the source. Calls follow the shape of the full dose curve.

The record followed here is PubChem BioAssay AID1963317 (National Center for Advancing Translational Sciences (NCATS), 2024).

Sequence of Tyrosine-protein kinase ABL1 (Homo sapiens) (P00519 whole entry, looked up): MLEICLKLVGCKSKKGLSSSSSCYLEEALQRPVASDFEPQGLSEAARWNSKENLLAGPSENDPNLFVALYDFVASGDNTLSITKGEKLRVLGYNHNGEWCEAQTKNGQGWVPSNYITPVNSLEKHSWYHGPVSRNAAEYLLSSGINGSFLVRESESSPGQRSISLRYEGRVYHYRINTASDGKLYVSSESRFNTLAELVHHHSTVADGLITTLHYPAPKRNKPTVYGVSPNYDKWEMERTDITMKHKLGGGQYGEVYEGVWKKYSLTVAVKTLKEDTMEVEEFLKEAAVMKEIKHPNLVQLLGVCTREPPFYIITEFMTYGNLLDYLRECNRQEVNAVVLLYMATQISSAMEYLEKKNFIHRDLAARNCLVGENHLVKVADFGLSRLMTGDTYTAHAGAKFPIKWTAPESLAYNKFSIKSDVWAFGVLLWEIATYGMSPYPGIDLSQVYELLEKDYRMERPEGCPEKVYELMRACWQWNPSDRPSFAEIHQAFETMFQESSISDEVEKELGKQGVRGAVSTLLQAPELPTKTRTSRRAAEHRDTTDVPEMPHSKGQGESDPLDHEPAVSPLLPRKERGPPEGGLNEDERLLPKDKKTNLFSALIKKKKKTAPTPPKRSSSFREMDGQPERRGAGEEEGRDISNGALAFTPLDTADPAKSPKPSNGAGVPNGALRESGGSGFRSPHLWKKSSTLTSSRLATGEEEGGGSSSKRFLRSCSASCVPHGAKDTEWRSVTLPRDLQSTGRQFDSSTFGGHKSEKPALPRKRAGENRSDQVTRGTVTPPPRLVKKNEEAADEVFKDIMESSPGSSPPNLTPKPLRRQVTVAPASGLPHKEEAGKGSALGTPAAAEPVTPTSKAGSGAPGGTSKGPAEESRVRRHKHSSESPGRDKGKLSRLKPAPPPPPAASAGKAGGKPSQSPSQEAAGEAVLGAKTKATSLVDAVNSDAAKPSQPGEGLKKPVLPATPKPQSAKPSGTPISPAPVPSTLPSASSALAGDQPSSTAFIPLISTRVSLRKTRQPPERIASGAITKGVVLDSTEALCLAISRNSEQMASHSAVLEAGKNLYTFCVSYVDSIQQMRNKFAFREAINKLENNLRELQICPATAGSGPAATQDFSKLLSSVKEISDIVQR

The assay deals with Tyrosine-protein kinase ABL1 (Homo sapiens) (UniProt P00519). Put plainly: ABL1 kinase (ABL1-N-HiBiT) enzymatic inhibition screen - Functional assay. Conditions: luminescence; series mostly up to 57.5 µM; activity change, negative = inhibition: at the top concentration. The source says:
National Center for Advancing Translational Sciences (NCATS),
National Institute of Health (NIH), Maryland
Discovery and optimization of novel protein-binding ligands underlies many of the methods and applications of biology, drug discovery, clinical diagnostics, and environmental toxicology. Assays for detecting the interaction of, for example, a molecule with a macromolecular target also referred to here as the target of interest (TOI) is dependent on a compatible output technology. Depending on the nature and knowledge surrounding the TOI, whether a receptor, enzyme, regulatory subunit or scaffold, or a sequence-defined nucleic acid folded into a complex tertiary structure, assay strategies can vary widely.
Here we exploit ligand-biased changes in the structural dynamics of the target protein to control reporter alpha complementation allowing a non-competitive, non-functional, non-separation measure of ligand-target interaction.
Using a chemical library of >1,200 compounds enriched for scaffolds known to be associated with the inhibition of firefly luciferase (FLuc) activity (PubChem AIDs 2309) we first illustrate and compare the Structural Dynamics Response (SDR) assay vs. the standard functional FLuc enzyme assay (2). Secondly, we show the specificity and sensitivity of the SDR for the Abelson tyrosine kinase (ABL1) compared to the serine/threonine protein kinase A, using an enriched chemical library of 128 compounds selected, in part, for activity annotated with ABL1 kinase activity using the Pharos database (3).
(1) A. S. Dixon et al., NanoLuc Complementation Reporter Optimized for Accurate Measurement of Protein Interactions in Cells.
Chemistry & Biology, 19, 1060 - 1072 (2012).
(3) K. J. Kelleher et al., Pharos 2023: an integrated resource for the understudied human proteome. Nucleic Acids Res 51, D1405-D1416 (2023).
PROTOCOL TABLE (as described by Inglese J, Shamu CE and Guy RK. 2007)
SEQUENCE No. (e.g., 1, 2, 3, etc.); […] (e.g., C. elegans, Compounds, Incubation, Read, etc.); VALUE and DESCRIPTION.
1. Reagent. Dispense 4 uL ABL1-N-HiBiT enzyme per well at a final enzyme concentration of 10 nM in buffer with 87.5 uM ATP (functional assay) into columns 2-48 of four replicate Greiner 1536-well white, solid bottom high base, medium plates per assay. Dispense respective buffer without enzyme at 4 uL/well in column 1 of assay plates using BioRaptr 2.
2. Compounds. Library compounds added at 23 nL/well by pin transfer. DMSO neutral control and imatinib positive control added at 25 nL/well, transfer by Mosquito dispenser.
3. Incubation. Incubate enzyme and compounds at room temperature for 30 min, protected from light.
4. Reagent. (Functional assay) Transfer 25 nL of abltide peptide substrate to each well of four replicate kinase assay plates with Mosquito dispenser.
5. Incubation. (Functional assay) Kinase enzyme incubated with peptide substrate for 3 h at room temperature, protected from light.
6. Reagent. (Functional assay) Add 4 uL/well of Kinase-Glo Plus reagent (Promega) to kinase activity assay plates, in the presence of ATP.
7. Detector. (Functional assay) Luminescence measured using CCD-based camera (ViewLux) with settings as follows: Exposure, 1 sec; Gain, High; Speed, Slow; Binning, 2X.
Inglese J, Shamu CE and Guy RK, Reporting data from high throughput screening of small molecule libraries, Nature Chemical Biology, 2007, 3(8): 438-441. doi.org/10.1038/nchembio0807-438.
Background: With HiBiT, luminescence reflects the tagged protein that the partner subunit can reach.
Consider `N#Cc1cn([C@@H]2O[C@H](CO)[C@H](O)[C@@H]2O)c2ncnc(N)c12`, for which the “activity change, negative = inhibition” value is 23.6% (inactive).
Regarding `O=C(NCCCNc1nc(Nc2ccc(N3CCOCC3)cc2)ncc1C1CC1)C1CCC1`, the “activity change, negative = inhibition” value was 22.3% (inactive).
The same measure for `C/C(O)=C(\C#N)C(=O)Nc1cc(Br)ccc1Br`: 36.4% (inactive); for `O=[N+]([O-])O[C@H]1CO[C@H]2[C@@H]1OC[C@H]2O[N+](=O)[O-]`: 28.1% (inactive).
To `Cc1[nH]nc2ccc(-c3cncc(OC[C@@H](N)Cc4c[nH]c5ccccc45)c3)cc12` belongs 32.6% (inactive); to `CCNC(=O)C[C@@H]1N=C(c2ccc(Cl)cc2)c2cc(OC)ccc2-n2c(C)nnc21`, 30% (inactive).
